Compound activity as filed in PubChem.
Sampled rows, rich in hits. Any-hit rate of the full collection: about 12%.
G9a inh: blocks human histone lysine methyltransferase G9a. AID 504332. Q96KQ7. hit rate 8.8% among 350,000. Potency, µM (doses to about 102 µM), for inactives: at the top dose activity, negative = inhibition, actives largely listed as inhibitors. G9a H3K9 monomethylation, AlphaScreen, 2 h; further: on the % scale 0 is the no-effect control and ±100 the full control effect; nearly all actives have a fitted effect of over 75% in size
Target sequence (Q96KQ7 913-1193 limits assumed): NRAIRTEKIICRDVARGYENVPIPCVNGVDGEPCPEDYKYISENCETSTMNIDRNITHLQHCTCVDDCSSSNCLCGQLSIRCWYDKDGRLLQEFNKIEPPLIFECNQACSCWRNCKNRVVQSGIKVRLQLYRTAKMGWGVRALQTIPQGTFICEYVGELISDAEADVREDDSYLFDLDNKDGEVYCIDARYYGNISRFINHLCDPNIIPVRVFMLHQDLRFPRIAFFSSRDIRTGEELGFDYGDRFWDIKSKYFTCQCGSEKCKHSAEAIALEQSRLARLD
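Using a bead-based AlphaScreen, monomethylated H3K9 product from 2 h room-temperature reactions (G9a 20 nM, peptide 500 nM, SAM 20 uM) was detected with 0.5 ug/mL rabbit anti-H3K9me1 antibody.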
Sfp inh: inhibitors of Bacillus subtilis Sfp phosphopantetheinyl transferase | Q9F4F7 | Biochemical Sfp PPTase activity, qHTS | Potency, µM, without a hit: largest response in the series, negative = inhibition, usual class: inhibitors | hit rate 3.5% among 310,000 | AID 1490;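 further: the enzyme is Sfp with the accession as filed and its product quenches rhodamine fluorescence; 0% = enzyme reaction without inhibitor and -100% = no enzyme wells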
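Sfp 15 nM + cpd, 15 min RT; start w/ rhodamine-CoA 5 uM, BHQ-2-YbbR 12.5 uM (final); 50 mM Hepes pH 7.6, 10 mM MgCl2, 0.01% NP-40, 0.01% BSA; read 525/598 nm at 0 and 30 min.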
BAZ2B inh: inhibitors of human BAZ2B bromodomain; Q9UIF8; AlphaScreen BAZ2B-H3K14Ac peptide displacement; Potency, µM (titrated, usually from 114 µM), without a hit: at the highest dose activity change, negative = inhibition, most hits filed as inhibitors; hit rate 4.4% among 360,000; further: on the % scale 0 is the no-effect control and ±100 the full control effect; nearly all actives have a fitted effect of over 60% in size
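Multi-concentration screen (max 110 uM) measuring displacement of acetylated histone H3 peptide from BAZ2B by AlphaScreen, using 50 nM protein, 50 nM peptide and 10 ug/mL streptavidin donor plus Ni-chelate acceptor beads.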
JMJD2A Tudor: blocks the human JMJD2A Tudor domain; hit rate 4.4% among 390,000; O75164; AlphaScreen JMJD2A-Tudor / H3K4me3 peptide binding; Potency, µM (highest dose often 114 µM), inactives show top-dose activity change, negative = inhibition, usual class: inhibitors; further: on the % scale 0 is the no-effect control and ±100 the full control effect; nearly all actives have a fitted effect of over 50% in size
PLK1 PBD inh: inhibitors of human PLK1 polo-box domain binding. P53350. Plk1 PBD binding of FITC phosphopeptide, fluorescence polarization. Potency, µM, without a hit: max response, negative = inhibition, usual class: inhibitors. hit rate 2.8% among 360,000; further: series mostly up to about 57 µM; on the % scale 0 is the no-effect control and ±100 the full control effect; nearly all actives have a fitted effect of over 65% in size
HP1b binding inh: inhibitors of HP1-beta chromodomain binding to methylated histone tails; P83916; AlphaScreen HP1-beta / biotin-H3K9me3 peptide binding; Potency, µM (top dose mostly 114 µM), for inactives: at the top dose activity change, negative = inhibition, usual class: inhibitors; hit rate 0.56% among 390,000; AID 540317; further: nearly all actives have a fitted effect of over 70% in size
Target sequence (P83916 whole entry, looked up): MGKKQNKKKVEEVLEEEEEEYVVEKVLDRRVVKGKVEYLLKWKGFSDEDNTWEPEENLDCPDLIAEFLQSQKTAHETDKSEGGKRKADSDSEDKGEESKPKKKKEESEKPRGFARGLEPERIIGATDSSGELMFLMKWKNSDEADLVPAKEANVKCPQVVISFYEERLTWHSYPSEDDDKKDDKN
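HP1-beta protein (50 nM final) preincubated 30 min at room temperature with biotinylated H3(1-18)K9me3 peptide (50 nM) in PBS pH 7.4, 0.01% Tween-20, then compound added for 30 min. AlphaScreen streptavidin donor/nickel chelate acceptor beads (10 ug/mL final), 30 min dark, luminescence read.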
Numbers without * were called inactive; ? = inconclusive; · = no result given; ! = not active in a repeat; [ ] = remark or other dose. The call rests on the fitted dose curve; in most records, active means well fitted curve in the direction sought with a large enough effect; inconclusive means small, poorly fitted or top-dose-only effect, or another doubt; inactive means no such curve, though single readings can be large; an effect the other way counts as inactive or inconclusive. Potency means the concentration at half of the fitted maximal effect.

SMILES | G9a inh | Sfp inh | BAZ2B inh | JMJD2A Tudor | PLK1 PBD inh | HP1b binding inh
COc1cc(C2CC(=O)Oc3c(C(CCN4CCOCC4)c4ccc(N(C)C)cc4)c(OC)cc(OC)c32)cc(OC)c1OC (stereo not given) | ? | 1% | 45µM* | 40µM* | -7% | ?
COc1ccc2cc(Br)ccc2c1CC(=O)N1CCCC1 | 9% | 6% | -2% | -4% | -13% | 21%
CCNc1nc(N)nc(Oc2ccc(OCC(=O)OC)nn2)n1 | -27%[59 µM] | · | -1% | -10% | · | 21%
C#CCN1Cc2ccccc2Oc2cc(Br)ccc2S1(=O)=O | · | · | · | -18% | -25% | 21%
Cc1ccc(C)c(OCC(=O)Nc2ccccc2N2CCCC2)c1 | 40µM* | -2% | ? | ? | -3% | 12%
COc1ccc(C(=O)NN2CC(O)=C(c3nc4ccccc4n3C)C2=N)cc1OC | 15% | -4% | -8% | 4.5µM* | 3% | 23%
Cc1nc2c(C(=O)NCCc3ccccc3Cl)c[nH]n2c(=O)c1Cl | 50µM* | 1% | -22% | -29% | 27µM* | 14%
Cc1nn(-c2ccc(N3CCCC3)nn2)c(C)c1CCC(=O)NCc1ccccc1 | 4%[59 µM] | · | -21% | -10% | · | 51%
CCCCCc1c2c(cc(O)c1C(=O)O)OC(=O)c1cc(C(=O)CCCC)c(OC)cc1O2 | · | -25% | · | ? | 21µM* | 5%
COC(=O)c1ccc(CNC(=O)COC(=O)c2cc(Cl)ccc2O)cc1 | · | · | · | 3% | 0% | 25%
Cc1ccc(CN=c2c([N+](=O)[O-])nn(-c3cccc(C)c3)n2O)cc1 | -3% | 11% | ? | 35µM* | 3% | ?
Cc1ccc(-n2nc(-c3ccco3)cc2C(=O)O)cc1 | ? | 22µM* | 79µM* | -2%[11.4 µM] | ? | 5%
O=C(Nc1ncnc2sc3c(c12)CCCC3)c1ccncc1 | 45µM* | 13% | -20% | 3% | -10% | 12%
Cc1onc(-c2ccccc2)c1C(=O)Nc1sccc1C#N | ? | 4% | -20% | -14% | 12% | 13%
COc1cc(-c2noc(C)c2/C=C/c2ccc(C(=O)O)cc2)cc(OC)c1OC | · | -2% | ? | 71µM* | -18% | 3%
CCCCn1c(=O)[nH]c(=O)c2c1nc(-c1ccncc1)n2CCOC | 9%[12.7 µM] | 11% | 7% | -8% | -2% | 31%
COC(=O)[C@H](Cc1ccccc1)NC(=O)O[C@@H]1C(=O)c2cc(Br)ccc2O[C@H]1c1ccc2c(c1)OCO2 | · | 1% | · | · | · | ·
CCc1ccc(NC(=O)CSc2nccn2C2CCCC2)cc1 | ? | · | ? | -34% | · | 19%
Cc1ccc2nc(CN3CCN(S(=O)(=O)c4ccc(C(C)C)cc4)CC3)oc2c1 | -1%[59 µM] | · | -19% | -17% | · | 44%
COc1cccc(-c2noc(COc3ccc(C(C)(C)C)cc3)n2)c1 | 181%[59 µM] | · | 256% | 217% | · | 182%
CCCC(=O)Nc1nc(C)c(C(C)=O)s1 | 19% | 1% | -16% | 4% | 0% | 36%
O=C(CSCCO)Nc1cccc2ccccc12 | 50µM* | -21% | 11% | 1% | -1% | 38%
Nc1ncnc2c1ncn2[C@@H]1O[C@H](COP(=O)(O)OP(=O)(O)OP(=O)(O)OP(=O)(O)OC[C@@H]2O[C@H](n3cnc4c(N)ncnc43)[C@@H](O)[C@H]2O)[C@@H](O)[C@H]1O | 25µM*! | 12% | · | · | · | ·
C[C@H](CO)N1C[C@H](C)[C@H](CN(C)Cc2cncnc2)Oc2cc(Br)ccc2S1(=O)=O | · | · | · | · | -9% | ·
CN(C)C(=N)c1n[nH]nc1SCc1ccccc1 | -44%[59 µM] | 18% | 79µM* | -17% | -15% | 11%
SMILES | G9a inh | Sfp inh | BAZ2B inh | JMJD2A Tudor | PLK1 PBD inh | HP1b binding inh
O=C(CSc1nc(-c2ccccc2)cs1)Nc1nccs1 | ? | -17% | ? | -10% | -13% | 30%
O=C1C2=C(Nc3ccccc3SC2c2ccc(C(F)(F)F)cc2)c2ccccc21 (stereo not given) | 11µM* | · | · | 28µM* | · | ?
CCOC(=O)C1=C(CSc2nc(C)ccc2C#N)OC(N)=C(C#N)C1c1cccc(OC)c1OC (stereo not given) | 7.1µM* | 14µM* | 56µM* | ? | 21µM* | 16%
CCn1c(Cc2ccccc2)n[nH]c1=S | ? | -18% | -18% | ? | 4% | 31%
CCN(c1ccccc1)S(=O)(=O)c1ccc(C(=O)Nc2nnc(-c3ccco3)o2)cc1 | 50µM* | 28% | · | -21% | ? | 34%
Oc1cccc(/C=N/c2c(-c3ccco3)nc3ccccn23)c1 | 50µM* | ? | 56µM* | ? | -15% | ?
C=C1c2ccccc2NC(=O)N1c1ccc(OC)cc1 | 20µM* | -3% | 0% | -21% | -15% | 17%
CN(C1CCCCC1)S(=O)(=O)c1ccc(=S)[nH]c1 | -18%[12.7 µM] | · | 31% | -20% | 21µM* | -11%
O=C(COC(=O)c1ccccc1O)NC(=O)NCc1ccccc1 | -17% | · | 6% | -7% | -2% | 46%
Clc1ccc(CNc2ccc(N3CCN(Cc4ccccc4)CC3)cc2)cc1 | 10µM* | 2% | 5.6µM* | 11µM* | 1% | 18µM*
O=C(CN(Cc1ccc2c(c1)OCO2)C(=O)CSc1nc2ccccc2o1)NC1CCCCC1 | -5%[2.33 µM] | 79µM* | 12% | -8% | -2% | 26%
CCOC(=O)C1CCCN(CC(=O)Nc2cc(C)cc(C)c2)C1 (stereo not given) | 50µM* | -2% | -3% | -11% | 2% | 20%
S=c1[nH]nc(-c2ccccn2)n1/N=C/c1c(Cl)cccc1Cl | 1.8µM* | ? | 22µM* | 3.5µM* | -14% | -18%
C=CCN(CC=C)Cc1c(O)ccc2c(=O)c(-c3ccccc3)coc12 | -5% | 10% | -14% | -12% | -25% | 25%
CSc1ccc(CNC(=O)CCc2c(C)nn(-c3ccc(N4CCCC4)nn3)c2C)cc1 | 6%[59 µM] | · | 56µM* | -27% | · | -12%
O=C(Nc1ccc(C(=O)N2CCN(c3ccccn3)CC2)cc1)c1ccc(Br)o1 | 11%[2.33 µM] | · | ? | -32% | -10% | -1%
C=CCn1c(SCC(=O)NC2CCCC2)nc2scc(-c3ccco3)c2c1=O | ? | 10µM* | ? | -36% | -29% | 12%
COc1ccccc1N1CCN(C(=O)c2oc3ccc(F)cc3c2C)CC1 | -11%[59 µM] | -11% | -4% | -14% | 3% | 23%
CC(C)C(=O)NC(c1ccccc1)c1cc([N+](=O)[O-])c2cccnc2c1O (stereo not given) | ? | -17% | 5.6µM* | ? | -12% | -9%
COc1cccc(/C=C(\C#N)c2nc3ccccc3c(=O)[nH]2)c1OC | 5%[59 µM] | · | 0% | -19% | · | 48%
